# In PubChem BioAssay (NCATS):
# Several values for one entry are separate records, joined by “and”; a condition that tells them apart may be missing. Equal entries are not always repeated. Records with an inconclusive call do not appear. Where a call stands in place of a potency, no number is given. Activity calls are given as the source filed them. Unless noted, calls follow the shape of the full dose curve.
# Key:
# [1] = target: Estrogen receptor (Homo sapiens) (UniProt P03372); test: qHTS assay for small molecule agonists of estrogen receptor alpha signaling (AID 588514); also: nearly all actives have a fitted effect of over 70% in size
# Method in brief: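 ER-alpha-UAS-bla GripTite HEK 293 cells in medium with 2% charcoal/dextran-treated FBS were treated with compound titrations at 37 C for 18 hrs; beta-lactamase reporter read by CCF4 fluorescence after 2 hrs at RT.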
# [2] = target: Bile acid receptor (Homo sapiens) (UniProt Q96RI1); test: qHTS assay for small molecule antagonists of farnesoid X receptor signaling (AID 588526)
# Method in brief: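 Antagonist mode: titrated compounds tested against chenodeoxycholic acid stimulation (normalized to 50 uM CDCA and DMSO) in GeneBLAzer HEK293T cells for 16 h. Beta-lactamase read by CCF4 fluorescence; IC50 from Hill fits.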
# [3] = target: Glucocorticoid receptor (Homo sapiens) (UniProt P04150); test: qHTS assay for small molecule agonists of glucocorticoid receptor signaling (AID 588532; active = well fitted curve in the direction sought with a large enough effect in the signal ratio, with a control signal flat; the % refers to the signal ratio); settings: HeLa MMTV-bla, beta-lactamase ratio, agonist, 18 h; stronger effect = higher value; percent of dexamethasone control, DMSO zero
# Method in brief: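 HeLa GRE-bla reporter cells; 18 h compound exposure at 37 C; 2 h CCF4 loading at room temperature; fluorescence at 460 and 530 nm; EC50 by Hill equation.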
# [4] = target: Glucocorticoid receptor (Homo sapiens) (UniProt P04150); test: qHTS assay for small molecule antagonists of glucocorticoid receptor signaling (AID 588533; active = well fitted inhibition curve with a large enough effect in the signal ratio, with a control signal flat, not every such curve was filed as active; the % refers to the signal ratio)
# Method in brief: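 Antagonist-mode qHTS: compound titrations added to GRE-bla HeLa cells, then dexamethasone 2 nM final; 18 h, 37 C. CCF4 FRET fluorescence normalized to dexamethasone and DMSO; IC50 from Hill fit.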
# [5] = qHTS assay for small molecule antagonists of peroxisome proliferator-activated receptor delta signaling (AID 588535; active = well fitted inhibition curve with a large enough effect in the signal ratio, with a control signal flat, not every such curve was filed as active; the % refers to the signal ratio;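 as to max response: cells co-treated with a PPAR-delta agonist as stimulator during compound exposure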); settings: HEK293T PPARd-UAS-bla, beta-lactamase FRET ratio, 18 h; 460 nm channel
# Method in brief: (§1)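 Cells were seeded at 4000 per well in assay medium containing 2% charcoal/dextran FBS and held 5 hrs at 37 C. Compounds were then added for 18 hrs. CCF4 substrate was applied for 2 hrs at room temperature before fluorescence reading.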
# [6] = target: Peroxisome proliferator-activated receptor delta (Homo sapiens) (UniProt Q03181); test: as above
# Method in brief: as §1
# [7] = target: Peroxisome proliferator-activated receptor gamma (Homo sapiens) (UniProt P37231); test: qHTS assay for small molecule agonists of peroxisome proliferator-activated receptor gamma signaling (AID 588536; active = well fitted curve in the direction sought with a large enough effect in the signal ratio, with a control signal flat, not every such curve was filed as active; the % refers to the signal ratio)
# Method in brief: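 Test agents, titrated, stimulated HEK293 UAS-bla cells overnight (16 h, 37 C). Substrate CCF4 was then added for two hours at room temperature before fluorescence reading.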
# [8] = target: Peroxisome proliferator-activated receptor gamma (Homo sapiens) (UniProt P37231); test: qHTS assay for small molecule antagonists of peroxisome proliferator-activated receptor gamma signaling (AID 588537; active = well fitted inhibition curve with a large enough effect in the signal ratio, with a control signal flat, not every such curve was filed as active; the % refers to the signal ratio;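 also: reporter cells co-stimulated with 50 nM rosiglitazone agonist during compound treatment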)
# Method in brief: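 Step one: plate 3000 HEK293 UAS-bla cells per well in medium with 1% stripped serum and hold 6-6.5 h at 37 C. Step two: add compound and 50 nM agonist for 16 h. Step three: CCF4 loading, fluorescence read.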
# [9] = target: Vitamin D3 receptor (Homo sapiens) (UniProt P11473); test: qHTS assay for small molecule antagonists of vitamin D receptor signaling (AID 588541);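 also: receptor activated by calcitriol during compound treatment; series mostly up to about 77 µM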
# Method in brief: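 VDR-UAS-bla HEK293T cells in 2% charcoal-stripped FBS were stimulated with 1-alpha,25-dihydroxyvitamin D3 (3 nM final) plus compound for 16 h at 37 C. The beta-lactamase CCF4 readout was normalized to 50 nM agonist and DMSO, and Hill fits gave IC50.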
# [10] = target: Vitamin D3 receptor (Homo sapiens) (UniProt P11473); test: qHTS assay for small molecule agonists of vitamin D receptor signaling (AID 588543)
# Method in brief: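 Reporter cells (HEK293T, VDR-UAS-bla) were seeded in medium with 2% charcoal-stripped serum and incubated 5 h, then compounds in concentration series were added for 16 h at 37 °C. Stimulation was scaled between DMSO basal and 50 nM 1α,25-dihydroxyvitamin D3.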
# [11] = qHTS assay for small molecule agonists of retinoid X receptor alpha signaling (AID 588544); settings: HEK293T RXRa-UAS-bla, beta-lactamase reporter, 18 h; 530 nm emission
# [12] = qHTS assay for small molecule antagonists of retinoid X receptor alpha signaling (AID 588546; active = well fitted inhibition curve with a large enough effect in the signal ratio, with a control signal flat, not every such curve was filed as active; the % refers to the signal ratio;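 also: cells stimulated with 9-cis-retinoic acid as agonist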); settings: HEK293T RXRa-UAS-bla, beta-lactamase ratio, antagonist mode; measured here: W530 green channel, cytotoxicity proxy
# Method in brief: (§2)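 Beta-lactamase reporter inhibition, read as CCF4 fluorescence ratio (ex 405, em 460/530 nm) after 2 h at RT. HEK293T UAS-bla cells, 2500/well, were stimulated with 9-cis-RA at 500 or 100 nM final alongside test compound for 18 h at 37 C.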
# [13] = target: Retinoic acid receptor RXR-alpha (Homo sapiens) (UniProt P19793); test: as above; settings: HEK293T RXRa-UAS-bla, beta-lactamase ratio, antagonist mode
# Method in brief: as §2
# [14] = qHTS assay for small molecule activators of the p53 signaling pathway (AID 651743; active = well fitted activation curve with a large enough effect in the signal ratio, not every such curve was filed as active; the % refers to the signal ratio; also: series mostly up to about 92 µM); settings: HCT-116 p53RE-bla, beta-lactamase FRET ratio, 16 h; activation: stronger effect = higher value
# Method in brief: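 HCT-116 p53RE-bla, 4,000 cells/well; 5 h settle; cpd/DMSO 16 h, 37 C; LiveBLAzer B/G 2 h RT; fluorescence intensity.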
# [15] = target: Tumor necrosis factor (Homo sapiens) (UniProt P01375); test: qHTS assay to identify small molecules that stimulate Tumor Necrosis Factor-alpha (TNF-alpha) secretion (AID 651757; active = well fitted curve in the direction sought with a large enough effect in the signal ratio; the % refers to the signal ratio)
# Method in brief: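 THP-1 cells were exposed to compounds for 17 hrs at 37 C, after which secreted TNF-alpha was measured by homogeneous HTRF (TR-FRET) using cryptate- and XL665-labeled anti-TNF-alpha antibodies, read after 3 hr at room temperature.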
# [16] = qHTS assay to identify small molecules that stimulate interleukin-8 (IL-8) secretion (AID 651758; active = well fitted activation curve with a large enough effect in the signal ratio; the % refers to the signal ratio)
# Method in brief: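 THP-1 cells (2000/well) exposed to compound 16 h at 37 C; secreted IL-8 then detected by HTRF with cryptate- and XL665-labelled anti-IL-8 antibody pair after 1-3 h at room temperature.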
# [17] = target: Cytochrome P450 2C9 (Homo sapiens) (UniProt P11712); test: qHTS Assay for Inhibitors and Substrates of Cytochrome P450 2C9 (AID 883; active = well fitted inhibition curve with a large enough effect; also: potency is read from the fitted curve at half-maximal effect; nearly all actives have a fitted effect of over 60% in size)
# Method in brief: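 Signal: luciferase luminescence reporting luciferin produced by CYP2C9. Conditions: 10nM enzyme, Luciferin-H 100uM at KM, 25mM KPO4, 37C, 60 min NADPH-driven reaction. Reference: 57uM sulphaphenazole as 100% inhibition.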
# [18] = target: 3',5'-cyclic-AMP phosphodiesterase 4B (Homo sapiens) (UniProt Q07343); test: qHTS Assay for Inhibitors of PDE-IV (AID 607; active = well fitted activation curve with a large enough effect in the main read-out, with a control signal flat, not every such curve was filed as active)
# Method in brief: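 The readout is membrane depolarisation from a cAMP-sensing CNG channel, detected with a potential dye at ex 535/em 590. Cells were HEK293-derived (endogenous PDE-IV) at 1000 cells/well, titrated up to 22.9 uM final.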
# [19] = qHTS assay for small molecule agonists of the antioxidant response element (ARE) signaling pathway (AID 651741; active = well fitted activation curve with a large enough effect in the signal ratio; the % refers to the signal ratio; also: potency is read from the fitted curve at half-maximal effect)
# Method in brief: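 HepG2 ARE-bla cells plated at 2,000 cells/well and incubated 5 h at 37 C/5% CO2 received 23 nL compound in DMSO. After 16 h at 37 C, LiveBLAzer B/G FRET substrate was applied for 2 h at room temperature and fluorescence read.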
# Peroxisome proliferator-activated receptor delta (Homo sapiens), sequence (Q03181 whole entry, looked up): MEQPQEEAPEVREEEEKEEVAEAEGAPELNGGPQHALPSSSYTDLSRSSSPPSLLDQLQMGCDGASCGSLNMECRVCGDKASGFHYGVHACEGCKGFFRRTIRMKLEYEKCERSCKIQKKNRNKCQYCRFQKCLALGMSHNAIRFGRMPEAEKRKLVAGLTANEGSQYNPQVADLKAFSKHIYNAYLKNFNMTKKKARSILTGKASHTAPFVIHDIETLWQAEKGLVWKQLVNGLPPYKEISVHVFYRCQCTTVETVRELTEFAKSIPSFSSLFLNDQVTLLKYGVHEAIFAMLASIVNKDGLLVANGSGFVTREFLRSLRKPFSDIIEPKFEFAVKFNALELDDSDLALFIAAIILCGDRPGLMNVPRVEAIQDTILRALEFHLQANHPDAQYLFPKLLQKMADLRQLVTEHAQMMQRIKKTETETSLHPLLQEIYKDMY
# Retinoic acid receptor RXR-alpha (Homo sapiens), sequence (P19793 whole entry, looked up): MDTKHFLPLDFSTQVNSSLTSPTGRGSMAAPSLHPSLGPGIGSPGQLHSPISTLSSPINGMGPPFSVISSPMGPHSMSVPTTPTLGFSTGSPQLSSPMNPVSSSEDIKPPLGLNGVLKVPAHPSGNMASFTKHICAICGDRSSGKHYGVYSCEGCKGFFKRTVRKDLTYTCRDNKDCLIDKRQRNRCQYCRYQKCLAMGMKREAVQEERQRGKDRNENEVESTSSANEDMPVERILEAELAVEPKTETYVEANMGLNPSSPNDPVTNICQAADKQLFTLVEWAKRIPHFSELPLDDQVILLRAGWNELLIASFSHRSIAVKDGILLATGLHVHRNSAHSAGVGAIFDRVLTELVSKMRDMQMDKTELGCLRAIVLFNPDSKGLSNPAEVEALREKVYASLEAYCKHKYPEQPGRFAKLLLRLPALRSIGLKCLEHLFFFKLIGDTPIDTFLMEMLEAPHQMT
# Glucocorticoid receptor (Homo sapiens), sequence (P04150 whole entry, looked up): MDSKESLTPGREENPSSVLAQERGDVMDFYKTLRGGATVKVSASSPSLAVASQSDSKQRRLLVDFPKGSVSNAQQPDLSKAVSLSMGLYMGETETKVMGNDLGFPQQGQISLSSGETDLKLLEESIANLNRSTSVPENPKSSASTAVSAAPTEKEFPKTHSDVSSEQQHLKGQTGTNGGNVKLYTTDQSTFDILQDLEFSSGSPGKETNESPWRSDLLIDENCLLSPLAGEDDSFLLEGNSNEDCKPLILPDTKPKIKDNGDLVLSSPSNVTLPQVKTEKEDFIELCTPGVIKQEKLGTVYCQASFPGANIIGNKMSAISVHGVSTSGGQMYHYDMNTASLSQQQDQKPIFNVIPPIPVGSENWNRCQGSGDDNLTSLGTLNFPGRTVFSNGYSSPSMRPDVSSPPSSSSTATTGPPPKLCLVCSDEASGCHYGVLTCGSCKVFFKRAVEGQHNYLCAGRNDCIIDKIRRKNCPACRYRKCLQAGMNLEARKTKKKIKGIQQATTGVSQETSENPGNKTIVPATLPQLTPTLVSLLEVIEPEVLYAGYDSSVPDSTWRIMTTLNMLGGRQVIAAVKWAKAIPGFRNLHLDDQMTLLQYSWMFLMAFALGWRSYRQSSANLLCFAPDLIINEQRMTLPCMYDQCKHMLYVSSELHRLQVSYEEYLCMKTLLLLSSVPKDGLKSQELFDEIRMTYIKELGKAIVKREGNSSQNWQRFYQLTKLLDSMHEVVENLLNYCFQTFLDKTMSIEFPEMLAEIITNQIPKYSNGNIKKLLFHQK
# Vitamin D3 receptor (Homo sapiens), sequence (P11473 whole entry, looked up): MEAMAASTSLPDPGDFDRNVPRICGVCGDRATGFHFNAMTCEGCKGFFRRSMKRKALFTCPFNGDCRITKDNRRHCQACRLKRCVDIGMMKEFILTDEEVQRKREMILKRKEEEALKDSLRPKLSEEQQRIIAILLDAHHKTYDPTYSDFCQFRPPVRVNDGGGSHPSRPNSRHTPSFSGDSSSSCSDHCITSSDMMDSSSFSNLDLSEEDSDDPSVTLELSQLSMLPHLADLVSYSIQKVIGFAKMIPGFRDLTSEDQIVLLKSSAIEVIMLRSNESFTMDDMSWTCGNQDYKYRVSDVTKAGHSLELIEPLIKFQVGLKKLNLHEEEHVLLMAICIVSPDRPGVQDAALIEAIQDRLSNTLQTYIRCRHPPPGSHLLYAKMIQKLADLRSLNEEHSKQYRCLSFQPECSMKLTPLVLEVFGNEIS
# 3',5'-cyclic-AMP phosphodiesterase 4B (Homo sapiens), sequence (Q07343 whole entry, looked up): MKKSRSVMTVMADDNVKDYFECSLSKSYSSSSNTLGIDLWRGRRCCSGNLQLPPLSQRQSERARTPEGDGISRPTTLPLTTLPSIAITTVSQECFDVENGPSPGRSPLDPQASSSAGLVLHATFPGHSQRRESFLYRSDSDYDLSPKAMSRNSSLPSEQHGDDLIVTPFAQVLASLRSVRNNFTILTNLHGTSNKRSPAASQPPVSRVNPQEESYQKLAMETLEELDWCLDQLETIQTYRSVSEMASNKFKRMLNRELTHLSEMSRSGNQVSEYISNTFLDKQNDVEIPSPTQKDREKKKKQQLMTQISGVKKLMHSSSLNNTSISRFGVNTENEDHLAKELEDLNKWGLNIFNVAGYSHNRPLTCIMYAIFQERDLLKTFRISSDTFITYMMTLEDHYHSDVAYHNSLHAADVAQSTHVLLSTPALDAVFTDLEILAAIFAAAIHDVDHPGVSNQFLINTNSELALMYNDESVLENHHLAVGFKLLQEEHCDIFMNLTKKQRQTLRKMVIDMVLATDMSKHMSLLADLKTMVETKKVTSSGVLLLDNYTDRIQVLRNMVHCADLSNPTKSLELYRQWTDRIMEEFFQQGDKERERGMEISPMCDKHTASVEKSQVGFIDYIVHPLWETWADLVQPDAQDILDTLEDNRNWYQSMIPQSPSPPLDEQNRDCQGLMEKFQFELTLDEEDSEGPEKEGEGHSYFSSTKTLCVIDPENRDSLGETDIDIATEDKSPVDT
# Cytochrome P450 2C9 (Homo sapiens), sequence (P11712 whole entry, looked up): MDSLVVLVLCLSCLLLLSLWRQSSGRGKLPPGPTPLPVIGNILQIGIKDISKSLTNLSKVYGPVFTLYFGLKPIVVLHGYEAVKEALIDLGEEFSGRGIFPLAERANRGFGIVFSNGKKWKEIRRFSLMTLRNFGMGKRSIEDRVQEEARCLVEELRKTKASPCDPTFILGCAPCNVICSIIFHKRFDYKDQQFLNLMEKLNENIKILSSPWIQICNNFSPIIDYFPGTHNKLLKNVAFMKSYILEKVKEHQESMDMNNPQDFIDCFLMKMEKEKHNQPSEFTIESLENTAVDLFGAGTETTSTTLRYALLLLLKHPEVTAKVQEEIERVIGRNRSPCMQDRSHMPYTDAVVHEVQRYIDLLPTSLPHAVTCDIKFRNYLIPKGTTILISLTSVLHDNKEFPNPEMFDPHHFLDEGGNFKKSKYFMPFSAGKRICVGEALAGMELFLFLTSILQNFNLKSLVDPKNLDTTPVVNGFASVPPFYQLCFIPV
# Peroxisome proliferator-activated receptor gamma (Homo sapiens), sequence (P37231 whole entry, looked up): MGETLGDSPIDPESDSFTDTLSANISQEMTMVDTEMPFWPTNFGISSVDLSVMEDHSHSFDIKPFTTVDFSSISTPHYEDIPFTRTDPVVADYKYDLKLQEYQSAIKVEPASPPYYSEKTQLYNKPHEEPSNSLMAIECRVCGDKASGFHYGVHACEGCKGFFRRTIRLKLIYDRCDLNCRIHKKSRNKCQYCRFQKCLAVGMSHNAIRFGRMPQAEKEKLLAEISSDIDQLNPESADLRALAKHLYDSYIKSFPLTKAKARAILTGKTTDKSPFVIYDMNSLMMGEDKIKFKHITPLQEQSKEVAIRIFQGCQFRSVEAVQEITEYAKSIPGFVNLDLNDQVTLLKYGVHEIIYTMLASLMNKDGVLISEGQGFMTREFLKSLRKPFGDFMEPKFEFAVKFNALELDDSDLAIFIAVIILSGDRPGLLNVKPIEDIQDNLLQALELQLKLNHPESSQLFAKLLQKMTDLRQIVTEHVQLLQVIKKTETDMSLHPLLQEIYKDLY
# Tumor necrosis factor (Homo sapiens), sequence (P01375 whole entry, looked up): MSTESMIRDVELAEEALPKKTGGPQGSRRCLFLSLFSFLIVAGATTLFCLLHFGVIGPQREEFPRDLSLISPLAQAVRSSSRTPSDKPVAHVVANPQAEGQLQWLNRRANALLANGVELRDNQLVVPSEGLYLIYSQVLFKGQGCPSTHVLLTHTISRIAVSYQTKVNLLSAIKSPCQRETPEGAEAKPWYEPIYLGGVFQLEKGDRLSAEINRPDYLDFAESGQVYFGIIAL
# Estrogen receptor (Homo sapiens), sequence (P03372 whole entry, looked up): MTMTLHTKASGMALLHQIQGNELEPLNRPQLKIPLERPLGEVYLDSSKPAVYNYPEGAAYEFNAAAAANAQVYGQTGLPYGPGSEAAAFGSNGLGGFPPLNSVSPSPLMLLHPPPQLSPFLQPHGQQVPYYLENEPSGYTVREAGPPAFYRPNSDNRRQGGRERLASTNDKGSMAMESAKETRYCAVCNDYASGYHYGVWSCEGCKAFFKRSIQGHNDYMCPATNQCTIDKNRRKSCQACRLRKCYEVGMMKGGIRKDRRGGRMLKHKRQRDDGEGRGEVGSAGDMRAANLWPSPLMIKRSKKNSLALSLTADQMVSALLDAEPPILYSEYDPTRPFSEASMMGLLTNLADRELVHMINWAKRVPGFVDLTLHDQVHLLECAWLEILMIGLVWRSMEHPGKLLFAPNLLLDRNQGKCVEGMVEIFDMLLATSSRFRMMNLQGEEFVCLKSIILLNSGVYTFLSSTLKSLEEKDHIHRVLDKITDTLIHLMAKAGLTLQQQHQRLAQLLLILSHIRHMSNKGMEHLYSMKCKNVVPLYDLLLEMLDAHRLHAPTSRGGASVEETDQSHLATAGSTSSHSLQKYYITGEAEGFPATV
smiles,measurement,setting,value
Cc1cccc(O)c1C,outcome,[1],inactive
same,Potency,[2],inactive
same,activation,[3],5.02% (inactive)
same,Potency,[4],inactive
same,max response,[5],-7.79%
same,outcome,[6],inactive
same,outcome,[7],inactive
same,Potency,[8],inactive
same,Potency,[9],inactive
same,outcome,[10],inactive
same,max response,[11],-18.7%
same,max response,[12],10.3%
same,max response,[13],20.3% (inactive)
same,activation,[14],-2.61% (inactive)
same,outcome,[15],inactive
O=C(OCC(COC(=O)c1ccccc1)(COC(=O)c1ccccc1)COC(=O)c1ccccc1)c1ccccc1,outcome,[15],inactive
same,outcome,[16],inactive
C=CC(=O)OCC(CO)(COC(=O)C=C)COC(=O)C=C,activation,[3],-3.48% (inactive) and -11.6% (inactive)
same,outcome,[15],inactive
CC(C)c1cccc2c([Si](C)(C)C)c3c(nc12)-c1cccc(=O)n1C3,Potency,[17],2 µM (active)
CCCC/C=C/C(NC(=O)Oc1cccc(C(F)(F)F)c1)c1ccccc1 (stereo not given),Potency,[18],inactive
CCC/C=C(\CCC)C(NS(=O)(=O)c1cccs1)c1ccc(C(=O)OC)cc1 (stereo not given),Potency,[18],inactive
same,Potency,[17],2 µM (active)
CCC/C=C(\CCC)C(NC(=O)OCC(C)C)c1ccc(C(=O)OC)cc1 (stereo not given),Potency,[18],inactive
same,Potency,[17],3.98 µM (active)
CN1[C@H]2CC(OC(=O)[C@H](CO)c3ccccc3)C[C@H]1[C@H]1O[C@H]12 (stereo not given in full),outcome,[1],inactive
same,max response,[5],-6.66% and 15.5%
same,outcome,[6],inactive
same,outcome,[7],inactive
same,Potency,[9],inactive
same,outcome,[10],inactive
same,max response,[11],3.87% and -2.7%
same,max response,[12],-12.3% and -10.2%
same,max response,[13],-1.24% (inactive) and 3.3% (inactive)
same,Potency,[19],inactive
same,activation,[14],-1.86% (inactive) and -3.02% (inactive)
same,outcome,[15],inactive
same,outcome,[16],inactive
CCCCCCCC[N+](CCCCCCCC)(CCCCCCCC)CCCCCCCC,Potency,[9],inactive
same,Potency,[19],8.41 µM (active)
same,outcome,[15],inactive
CCC/C=C(\CCC)C(NS(=O)(=O)c1ccc(Cl)cc1)c1ccc(C(=O)OC)cc1 (stereo not given),Potency,[17],3.16 µM (active)
CCCC[C@@H]1C[C@H]1C(NC(=O)c1ccco1)c1ccc(Cl)cc1 (stereo not given in full),Potency,[17],3.98 µM (active)
O=C(/C=C/c1ccc(O)c(O)c1)OC1C[C@](O)(C(=O)O)C[C@@H](O)[C@H]1O (stereo not given in full),activation,[3],6.81% (inactive) and -6.91% (inactive)
same,max response,[5],3.46% and 31.4%
same,outcome,[6],inactive
same,max response,[11],6.31% and 0.0385%
same,max response,[12],-7.31% and 4.34%
same,max response,[13],-11.4% (inactive) and -2.14% (inactive)
same,activation,[14],-1.07% (inactive) and -1.86% (inactive)
